Assay results taken from the supplement of paper PMC11732987, “Enantioselective OTUD7B fragment discovery through chemoproteomics screening and high-throughput optimisation” (Communications Chemistry, 2025).

Legend:
Experiment in all cases: log2 ratio of Biotin-Ahx-Ub-VS probe labelling (fragment/DMSO); higher = less target engagement (more negative = stronger competition), active = hit call of the paper (q ≤ 0.05, log2 ratio ≤ -1)
Details in all cases: compound concentration: 200 uM; treatment time: 3 h
[1] = molecular target: USP34 (UniProt Q70CQ2)
USP34, sequence (Q70CQ2 whole entry, the tested form may be a part): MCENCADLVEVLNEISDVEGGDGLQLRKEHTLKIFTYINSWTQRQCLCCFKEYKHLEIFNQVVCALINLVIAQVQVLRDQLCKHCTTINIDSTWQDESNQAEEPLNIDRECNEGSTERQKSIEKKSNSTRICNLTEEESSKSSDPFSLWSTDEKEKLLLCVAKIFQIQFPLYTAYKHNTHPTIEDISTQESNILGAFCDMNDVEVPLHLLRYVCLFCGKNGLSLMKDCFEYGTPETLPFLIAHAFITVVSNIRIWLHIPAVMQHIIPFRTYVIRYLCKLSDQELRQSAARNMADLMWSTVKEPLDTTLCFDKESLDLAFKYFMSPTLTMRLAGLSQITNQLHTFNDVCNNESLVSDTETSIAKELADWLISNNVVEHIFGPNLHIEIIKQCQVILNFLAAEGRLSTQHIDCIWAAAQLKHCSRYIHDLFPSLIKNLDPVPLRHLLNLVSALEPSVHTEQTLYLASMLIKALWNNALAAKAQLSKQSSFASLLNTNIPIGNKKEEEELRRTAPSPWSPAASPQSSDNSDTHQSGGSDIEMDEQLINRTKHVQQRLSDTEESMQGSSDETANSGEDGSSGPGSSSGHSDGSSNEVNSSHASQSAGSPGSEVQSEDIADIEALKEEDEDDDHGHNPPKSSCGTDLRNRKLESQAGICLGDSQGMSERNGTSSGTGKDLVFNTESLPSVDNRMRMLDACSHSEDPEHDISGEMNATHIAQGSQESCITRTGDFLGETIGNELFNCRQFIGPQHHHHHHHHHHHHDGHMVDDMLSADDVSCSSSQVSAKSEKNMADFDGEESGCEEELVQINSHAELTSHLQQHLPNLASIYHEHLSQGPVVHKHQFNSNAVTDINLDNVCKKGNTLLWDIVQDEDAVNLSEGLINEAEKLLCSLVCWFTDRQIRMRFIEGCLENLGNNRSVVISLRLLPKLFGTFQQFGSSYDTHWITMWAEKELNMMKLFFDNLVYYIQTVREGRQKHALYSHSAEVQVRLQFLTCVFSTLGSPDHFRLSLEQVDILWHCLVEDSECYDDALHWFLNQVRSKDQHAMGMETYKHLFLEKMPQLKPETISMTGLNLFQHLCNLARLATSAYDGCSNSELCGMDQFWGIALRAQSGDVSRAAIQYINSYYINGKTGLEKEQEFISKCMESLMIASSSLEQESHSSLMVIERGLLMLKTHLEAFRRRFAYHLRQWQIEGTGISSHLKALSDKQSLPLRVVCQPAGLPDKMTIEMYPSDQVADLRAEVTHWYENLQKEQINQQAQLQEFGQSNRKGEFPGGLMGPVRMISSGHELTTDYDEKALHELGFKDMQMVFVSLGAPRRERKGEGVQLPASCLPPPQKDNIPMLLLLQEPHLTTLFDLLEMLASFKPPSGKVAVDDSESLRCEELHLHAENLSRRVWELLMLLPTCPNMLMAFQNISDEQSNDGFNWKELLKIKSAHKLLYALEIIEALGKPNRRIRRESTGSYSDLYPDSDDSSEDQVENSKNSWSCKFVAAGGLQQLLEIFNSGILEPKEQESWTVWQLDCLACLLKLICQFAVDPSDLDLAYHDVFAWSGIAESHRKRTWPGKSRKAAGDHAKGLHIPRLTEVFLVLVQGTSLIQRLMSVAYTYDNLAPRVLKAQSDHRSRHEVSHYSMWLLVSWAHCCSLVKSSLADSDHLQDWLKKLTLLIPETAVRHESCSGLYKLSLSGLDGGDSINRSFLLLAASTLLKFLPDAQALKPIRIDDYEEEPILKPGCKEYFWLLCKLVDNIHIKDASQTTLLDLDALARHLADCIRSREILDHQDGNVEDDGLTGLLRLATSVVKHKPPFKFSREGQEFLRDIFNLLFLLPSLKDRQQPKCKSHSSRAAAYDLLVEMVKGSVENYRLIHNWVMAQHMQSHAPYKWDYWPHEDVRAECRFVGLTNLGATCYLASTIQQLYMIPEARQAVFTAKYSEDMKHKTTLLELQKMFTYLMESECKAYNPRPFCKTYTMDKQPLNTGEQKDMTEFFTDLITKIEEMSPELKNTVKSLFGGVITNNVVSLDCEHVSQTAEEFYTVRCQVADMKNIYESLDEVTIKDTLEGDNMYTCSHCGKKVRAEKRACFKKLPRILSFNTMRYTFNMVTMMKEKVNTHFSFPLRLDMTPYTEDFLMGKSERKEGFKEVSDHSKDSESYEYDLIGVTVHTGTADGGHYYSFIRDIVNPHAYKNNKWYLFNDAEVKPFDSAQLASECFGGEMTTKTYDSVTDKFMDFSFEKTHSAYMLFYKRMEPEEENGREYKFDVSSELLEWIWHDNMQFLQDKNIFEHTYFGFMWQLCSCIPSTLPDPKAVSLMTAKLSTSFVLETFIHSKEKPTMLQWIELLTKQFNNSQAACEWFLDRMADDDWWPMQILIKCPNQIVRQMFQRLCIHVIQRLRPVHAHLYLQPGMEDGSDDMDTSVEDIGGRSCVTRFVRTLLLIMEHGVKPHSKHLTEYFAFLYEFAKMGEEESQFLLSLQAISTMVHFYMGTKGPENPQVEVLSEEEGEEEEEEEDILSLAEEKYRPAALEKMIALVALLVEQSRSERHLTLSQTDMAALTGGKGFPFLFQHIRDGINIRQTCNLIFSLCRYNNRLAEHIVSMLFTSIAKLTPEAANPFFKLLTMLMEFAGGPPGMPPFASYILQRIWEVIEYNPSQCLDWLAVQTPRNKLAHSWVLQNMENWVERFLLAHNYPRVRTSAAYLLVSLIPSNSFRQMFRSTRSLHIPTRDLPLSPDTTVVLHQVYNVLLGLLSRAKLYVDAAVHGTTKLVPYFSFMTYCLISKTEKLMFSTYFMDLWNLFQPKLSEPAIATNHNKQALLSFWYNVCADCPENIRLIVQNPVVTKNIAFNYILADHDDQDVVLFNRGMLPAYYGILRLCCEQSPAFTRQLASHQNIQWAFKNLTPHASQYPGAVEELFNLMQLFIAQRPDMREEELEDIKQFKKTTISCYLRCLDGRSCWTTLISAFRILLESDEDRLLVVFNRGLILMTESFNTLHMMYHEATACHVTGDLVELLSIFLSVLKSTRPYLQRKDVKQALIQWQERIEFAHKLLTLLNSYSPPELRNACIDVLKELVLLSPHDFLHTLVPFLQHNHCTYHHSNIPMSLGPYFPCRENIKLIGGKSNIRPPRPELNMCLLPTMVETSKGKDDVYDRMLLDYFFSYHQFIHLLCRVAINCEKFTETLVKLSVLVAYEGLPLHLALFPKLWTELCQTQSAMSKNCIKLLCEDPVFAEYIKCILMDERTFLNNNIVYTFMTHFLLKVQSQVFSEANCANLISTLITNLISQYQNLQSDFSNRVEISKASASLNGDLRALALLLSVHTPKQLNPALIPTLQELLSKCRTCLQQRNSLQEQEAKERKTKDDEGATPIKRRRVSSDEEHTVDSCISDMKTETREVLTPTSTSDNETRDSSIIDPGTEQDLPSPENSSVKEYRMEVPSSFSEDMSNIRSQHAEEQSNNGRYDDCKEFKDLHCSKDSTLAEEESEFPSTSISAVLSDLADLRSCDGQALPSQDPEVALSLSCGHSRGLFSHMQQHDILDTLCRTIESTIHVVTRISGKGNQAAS
In short: (§1)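 Labelled DUBs from HEK293T lysate were NeutrAvidin-enriched, digested with LysC and trypsin, and run by diaPASEF LC-MS/MS. Before that, each 495 µg sample in Tris/CHAPS/IGEPAL buffer with protease inhibitors was treated in triplicate with fragment at 200 µM or vehicle for 3 h, then with Biotin-Ahx-Ub-VS at 0.5 µM final for 1 h. Values are average log2 ratios of fragment over vehicle by unpaired t-test, based on global-median-normalised Spectronaut label-free quantities from proteins with ≥2 unique peptides.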

[2] = molecular target: T1, USP36 (UniProt Q9P275)
T1 sequence (whole entry): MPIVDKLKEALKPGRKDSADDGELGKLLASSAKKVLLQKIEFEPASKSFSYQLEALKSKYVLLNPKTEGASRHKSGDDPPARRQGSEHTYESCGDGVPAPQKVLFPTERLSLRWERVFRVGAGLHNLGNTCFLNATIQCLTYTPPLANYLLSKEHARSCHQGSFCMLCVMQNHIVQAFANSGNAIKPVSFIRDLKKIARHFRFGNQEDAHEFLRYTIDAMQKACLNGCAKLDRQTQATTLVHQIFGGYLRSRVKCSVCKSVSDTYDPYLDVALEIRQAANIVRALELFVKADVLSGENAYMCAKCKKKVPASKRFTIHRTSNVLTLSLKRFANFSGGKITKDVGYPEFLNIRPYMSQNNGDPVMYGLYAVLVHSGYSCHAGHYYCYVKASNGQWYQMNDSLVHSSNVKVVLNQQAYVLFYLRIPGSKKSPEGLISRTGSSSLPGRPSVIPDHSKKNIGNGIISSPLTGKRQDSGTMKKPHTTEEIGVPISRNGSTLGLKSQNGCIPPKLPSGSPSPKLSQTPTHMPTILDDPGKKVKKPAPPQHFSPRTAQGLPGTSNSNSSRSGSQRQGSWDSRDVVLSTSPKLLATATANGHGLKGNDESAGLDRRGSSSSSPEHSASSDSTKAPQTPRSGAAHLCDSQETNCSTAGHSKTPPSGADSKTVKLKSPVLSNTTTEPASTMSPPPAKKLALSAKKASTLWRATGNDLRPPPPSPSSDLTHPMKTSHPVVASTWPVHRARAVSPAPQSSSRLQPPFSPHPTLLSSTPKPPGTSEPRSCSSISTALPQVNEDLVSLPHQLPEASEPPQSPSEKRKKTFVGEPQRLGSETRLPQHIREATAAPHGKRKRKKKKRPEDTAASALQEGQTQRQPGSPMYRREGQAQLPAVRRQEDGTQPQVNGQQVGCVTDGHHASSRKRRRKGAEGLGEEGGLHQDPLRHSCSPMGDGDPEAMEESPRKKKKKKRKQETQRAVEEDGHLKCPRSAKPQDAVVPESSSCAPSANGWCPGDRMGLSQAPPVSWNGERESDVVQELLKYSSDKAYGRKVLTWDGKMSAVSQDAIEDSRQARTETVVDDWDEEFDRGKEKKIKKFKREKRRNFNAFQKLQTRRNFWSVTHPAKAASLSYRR
In short: as §1

[3] = molecular target: T2, USP38 (UniProt Q8NB14)
T2 sequence (whole entry): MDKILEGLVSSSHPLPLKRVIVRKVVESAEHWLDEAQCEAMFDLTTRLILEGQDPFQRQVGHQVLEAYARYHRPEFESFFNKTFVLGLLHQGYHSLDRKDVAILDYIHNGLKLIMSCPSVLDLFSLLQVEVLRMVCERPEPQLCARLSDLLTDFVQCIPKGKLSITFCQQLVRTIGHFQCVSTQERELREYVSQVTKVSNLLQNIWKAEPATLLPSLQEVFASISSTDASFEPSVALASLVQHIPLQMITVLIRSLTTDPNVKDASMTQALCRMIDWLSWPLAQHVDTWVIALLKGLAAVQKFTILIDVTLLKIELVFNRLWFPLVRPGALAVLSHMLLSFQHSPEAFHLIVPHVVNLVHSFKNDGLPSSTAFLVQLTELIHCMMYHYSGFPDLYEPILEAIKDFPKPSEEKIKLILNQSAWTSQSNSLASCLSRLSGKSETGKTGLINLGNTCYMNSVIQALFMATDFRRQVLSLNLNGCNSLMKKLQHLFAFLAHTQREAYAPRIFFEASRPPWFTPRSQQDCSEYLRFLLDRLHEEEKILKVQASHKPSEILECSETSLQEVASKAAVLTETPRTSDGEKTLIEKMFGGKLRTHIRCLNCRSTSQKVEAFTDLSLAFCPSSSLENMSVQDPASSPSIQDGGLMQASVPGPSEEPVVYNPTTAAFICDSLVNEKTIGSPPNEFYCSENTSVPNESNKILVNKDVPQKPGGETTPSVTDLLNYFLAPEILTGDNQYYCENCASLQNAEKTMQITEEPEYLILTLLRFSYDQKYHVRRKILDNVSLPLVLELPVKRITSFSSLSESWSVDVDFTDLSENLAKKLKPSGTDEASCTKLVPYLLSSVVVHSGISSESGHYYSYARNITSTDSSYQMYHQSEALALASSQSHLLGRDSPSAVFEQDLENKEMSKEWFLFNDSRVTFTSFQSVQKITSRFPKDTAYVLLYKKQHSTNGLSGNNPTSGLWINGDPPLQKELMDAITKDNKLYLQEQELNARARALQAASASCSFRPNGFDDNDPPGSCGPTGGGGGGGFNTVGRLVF
In short: as §1

[4] = molecular target: T3, USP39 (UniProt Q53GS9)
T3 sequence (whole entry): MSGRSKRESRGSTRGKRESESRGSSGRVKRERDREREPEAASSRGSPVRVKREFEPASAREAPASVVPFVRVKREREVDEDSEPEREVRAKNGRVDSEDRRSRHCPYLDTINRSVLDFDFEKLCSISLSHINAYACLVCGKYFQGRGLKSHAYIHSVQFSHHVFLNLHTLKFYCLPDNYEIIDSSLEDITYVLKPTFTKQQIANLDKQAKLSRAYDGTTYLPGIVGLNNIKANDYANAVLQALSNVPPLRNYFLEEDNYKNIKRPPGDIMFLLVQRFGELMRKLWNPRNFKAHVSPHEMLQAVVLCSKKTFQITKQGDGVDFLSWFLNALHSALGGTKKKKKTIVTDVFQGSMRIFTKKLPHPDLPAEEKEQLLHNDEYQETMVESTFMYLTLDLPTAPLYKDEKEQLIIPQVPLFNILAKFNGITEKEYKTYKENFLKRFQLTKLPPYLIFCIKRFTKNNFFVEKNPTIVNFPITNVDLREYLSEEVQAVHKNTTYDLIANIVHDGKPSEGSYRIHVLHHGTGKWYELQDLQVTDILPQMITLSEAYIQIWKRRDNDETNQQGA
In short: as §1

[5] = molecular target: T4, USP4 (UniProt Q13107)
T4 sequence (whole entry): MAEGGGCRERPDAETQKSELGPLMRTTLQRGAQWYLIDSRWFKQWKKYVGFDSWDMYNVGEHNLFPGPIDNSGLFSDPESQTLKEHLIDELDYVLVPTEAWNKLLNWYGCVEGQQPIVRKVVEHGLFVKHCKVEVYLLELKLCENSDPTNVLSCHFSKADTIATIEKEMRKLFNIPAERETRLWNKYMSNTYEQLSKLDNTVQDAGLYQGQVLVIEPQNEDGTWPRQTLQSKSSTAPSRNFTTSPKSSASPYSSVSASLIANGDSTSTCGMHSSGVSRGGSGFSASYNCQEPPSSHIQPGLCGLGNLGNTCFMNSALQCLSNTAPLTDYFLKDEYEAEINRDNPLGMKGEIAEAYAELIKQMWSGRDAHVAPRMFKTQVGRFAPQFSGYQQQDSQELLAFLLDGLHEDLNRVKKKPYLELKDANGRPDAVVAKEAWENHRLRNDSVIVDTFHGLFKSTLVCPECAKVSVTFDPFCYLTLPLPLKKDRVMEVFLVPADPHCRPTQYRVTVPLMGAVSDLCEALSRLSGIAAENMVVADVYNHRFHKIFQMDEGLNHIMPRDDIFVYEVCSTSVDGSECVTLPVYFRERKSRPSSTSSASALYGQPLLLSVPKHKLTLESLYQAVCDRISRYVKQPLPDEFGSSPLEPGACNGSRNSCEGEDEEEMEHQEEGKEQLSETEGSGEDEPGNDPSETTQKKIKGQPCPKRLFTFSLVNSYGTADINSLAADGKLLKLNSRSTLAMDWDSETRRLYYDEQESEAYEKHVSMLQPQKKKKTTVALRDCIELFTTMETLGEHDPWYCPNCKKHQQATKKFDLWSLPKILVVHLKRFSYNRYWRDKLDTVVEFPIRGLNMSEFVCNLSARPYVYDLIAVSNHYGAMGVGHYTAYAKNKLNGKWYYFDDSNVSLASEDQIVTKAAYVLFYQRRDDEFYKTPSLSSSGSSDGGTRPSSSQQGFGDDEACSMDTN
In short: as §1

Measured: log2 ratio of Biotin-Ahx-Ub-VS probe labelling

Cc1c(C#N)c(NC(=O)CCl)n(Cc2ccco2)c1C
inactive: [1] -0.304 | [2] -0.0578 | [3] -0.297 | [4] -0.162 | [5] -0.372
